NOMO-1 viab: STK33 inhibitor candidate reducing NOMO-1 cell viability; 37,000 compounds, 7.5% hits; NOMO-1 AML viability, CellTiter-Glo luminescence, 72 h; inhibition, % (test concentration not listed); AID 2330; in the data active = inhibition above about 80%; inconclusive = no clear call, values can overlap the other calls
PD-1 reverse act: reversal of PD-1 mediated T-cell inhibition. primary human CD4 T cells, PD-L1 beads, CellTiter-Glo 96 h. activation, % (test concentration not listed). 29,000 tested, under 10 active. AID 2316; call rule not given here;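 also: 0% = median vehicle wells and 100% = positive control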
STK33 kin inh: human STK33 kinase inhibition. Q9BYT3. ADP-Glo luminescence, MBP substrate. inhibition, % at 12.5 µM. 27,000 compounds, 0.44% hits; in the data active = inhibition above about 20%; inconclusive = no clear call, values can overlap the other calls
Target sequence (Q9BYT3 whole entry, looked up): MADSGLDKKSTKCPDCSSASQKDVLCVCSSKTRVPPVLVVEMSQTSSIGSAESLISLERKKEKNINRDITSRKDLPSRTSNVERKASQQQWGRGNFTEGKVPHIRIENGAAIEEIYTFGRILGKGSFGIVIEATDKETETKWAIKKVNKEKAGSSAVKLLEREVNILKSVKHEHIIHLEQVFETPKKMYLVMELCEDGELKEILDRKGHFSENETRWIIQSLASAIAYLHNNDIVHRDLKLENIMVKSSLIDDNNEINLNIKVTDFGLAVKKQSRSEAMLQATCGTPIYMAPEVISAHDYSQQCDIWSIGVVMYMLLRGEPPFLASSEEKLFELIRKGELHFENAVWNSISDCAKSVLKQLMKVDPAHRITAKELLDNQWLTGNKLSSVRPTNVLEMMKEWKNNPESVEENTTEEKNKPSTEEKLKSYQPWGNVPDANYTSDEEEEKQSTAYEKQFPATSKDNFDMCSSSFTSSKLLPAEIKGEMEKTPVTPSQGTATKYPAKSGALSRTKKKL
* = called active by the depositor. This is one part of a sample in which hits are shown more often than they occur.

Results for C[C@@H]1CN([C@H](C)CO)C(=O)c2cccc(NC(=O)Nc3ccc(F)cc3)c2O[C@H]1CN(C)S(=O)(=O)c1ccc(Cl)cc1 ?
NOMO-1 viab: 12.0

Results for CC(=O)Nc1cccc(NC(=O)CNc2ccc(C(F)(F)F)cc2[N+](=O)[O-])c1 ?
NOMO-1 viab: -11.6; PD-1 reverse act: 1.0; STK33 kin inh: 4.4

Results for O=C(Nc1ccc(S(=O)(=O)Nc2ncccn2)cc1)c1ccc2c(c1)OCCO2 ?
NOMO-1 viab: -17.4; STK33 kin inh: -5.0

What do the screens show for `Cc1c(C2CCN(CCc3ccccc3)CC2)noc1-c1ccc(Cl)cc1`?
NOMO-1 viab: 92.9*; STK33 kin inh: 2.6

What do the screens show for `C=CC[n+]1ccc2ccccc2c1`?
NOMO-1 viab: 3.7; PD-1 reverse act: 2.0; STK33 kin inh: -1.6

Results for CCCS(=O)(=O)/C(C#N)=C/c1sccc1Oc1ccccc1 ?
NOMO-1 viab: 8.1; PD-1 reverse act: 0.0

Results for COc1ccc(C)cc1N(CC(=O)Nc1ccc(Br)cc1F)S(C)(=O)=O ?
NOMO-1 viab: 2.4; PD-1 reverse act: 1.6; STK33 kin inh: -2.7

What do the screens show for `CN(CC(=O)Nc1ccc(Cl)c(C(F)(F)F)c1)S(=O)(=O)c1ccc(F)cc1`?
NOMO-1 viab: 4.6; PD-1 reverse act: 0.7; STK33 kin inh: -15.4

Results for CCOC(=S)SCc1c(C)c(C)c(C)c(C)c1C ?
NOMO-1 viab: 15.4; PD-1 reverse act: 0.3

What do the screens show for `O=c1c2c(nc3cc(-c4ccco4)[nH]n13)CSC2`?
NOMO-1 viab: 12.3; PD-1 reverse act: -0.5

What do the screens show for `CCOC(=O)C(C)Sc1nc2ccc(I)cc2c(=O)n1-c1ccccc1OC` (stereo not given)?
NOMO-1 viab: 6.2; STK33 kin inh: 1.9

Results for C[C@@H]1CN([C@H](C)CO)C(=O)c2cc(NC(=O)Nc3ccc(C(F)(F)F)cc3)ccc2O[C@@H]1CN(C)S(=O)(=O)c1ccccc1 ?
NOMO-1 viab: 45.4; PD-1 reverse act: -1.1

What do the screens show for `COc1ccc(NC(=O)N(C)C[C@@H]2Oc3c(NC(=O)Nc4ccc(C(F)(F)F)cc4)cccc3C(=O)N([C@@H](C)CO)C[C@H]2C)cc1`?
NOMO-1 viab: 93.4*; PD-1 reverse act: -3.5

How did C[C@H](CO)N1C[C@H](C)[C@@H](CN(C)Cc2ccc(Cl)c(Cl)c2)Oc2c(NC(=O)Nc3ccc4c(c3)OCO4)cccc2C1=O do in these assays?
NOMO-1 viab: 81.6*

What do the screens show for `CCN(CC)C(=S)NC(=S)c1ccc(C)cc1`?
NOMO-1 viab: 121.9*; PD-1 reverse act: -6.8

What do the screens show for `COc1ccc(CN(C)C[C@H]2Oc3ccc(NS(=O)(=O)c4ccc(OC)cc4)cc3C(=O)N([C@@H](C)CO)C[C@H]2C)cc1`?
NOMO-1 viab: 26.0; PD-1 reverse act: 2.0

What do the screens show for `C[C@H]1CN([C@@H](C)CO)C(=O)c2cc(NC(=O)Nc3ccc4c(c3)OCO4)ccc2O[C@H]1CN(C)Cc1ccc(Cl)c(Cl)c1`?
NOMO-1 viab: -1.6; PD-1 reverse act: 1.3; STK33 kin inh: 0.3

How did C/C=C(\C)C(=O)O[C@H]1C=C(CO)C(=O)[C@H](OC(C)=O)[C@H]1C(C)C do in these assays?
NOMO-1 viab: 122.2*; PD-1 reverse act: -35.1; STK33 kin inh: 1.3

What do the screens show for `COc1cccc(OC)c1C(=O)Nc1ccc(C(=O)NCC2CCCO2)cc1` (stereo not given)?
NOMO-1 viab: 8.8; PD-1 reverse act: 2.9; STK33 kin inh: -4.6

Results for COc1ccc(-c2cc3cc(OC)c(OC)cc3c(Cc3ccccc3)n2)cc1 ?
NOMO-1 viab: 34.6; PD-1 reverse act: -0.6

How did O=[N+]([O-])c1nn(-c2ccccc2)n(O)c1=NC1CCN(Cc2ccccc2)CC1 do in these assays?
NOMO-1 viab: 114.3*; STK33 kin inh: -2.7

Results for COC(=O)c1sc(NC(=S)Nc2c(C)nn(Cc3c(F)c(F)c(F)c(F)c3F)c2C)c(C(=O)OC)c1C ?
NOMO-1 viab: 10.8; PD-1 reverse act: -0.1; STK33 kin inh: -3.7

Results for C[C@H]1CN([C@@H](C)CO)C(=O)c2cccc(NC(=O)Nc3ccc(F)cc3)c2O[C@@H]1CN(C)Cc1ccccc1 ?
NOMO-1 viab: 100.8*

What do the screens show for `C[C@@H]1CN([C@@H](C)CO)C(=O)Cc2cc(NC(=O)CCCCCC(=O)Nc3ccccc3N)ccc2O[C@@H]1CN(C)Cc1ccncc1`?
NOMO-1 viab: 34.4; PD-1 reverse act: -0.1

How did C[C@H]1CN([C@@H](C)CO)C(=O)Cc2cc(NC(=O)CCCCCC(=O)Nc3ccccc3N)ccc2O[C@H]1CN(C)CC1CCCCC1 do in these assays?
NOMO-1 viab: 138.4*; PD-1 reverse act: -0.6

How did Cn1c(SCc2nc(-c3ccc(Cl)cc3)no2)nnc1-c1ccccc1 do in these assays?
NOMO-1 viab: -20.2; STK33 kin inh: 0.7

How did OC(COc1ccc2ccccc2c1Br)Cn1cnc2ccccc21 (stereo not given) do in these assays?
NOMO-1 viab: 29.9; PD-1 reverse act: -0.5; STK33 kin inh: 5.7

What do the screens show for `C[C@@H]1CN([C@H](C)CO)C(=O)Cc2cc(NC(=O)Nc3ccc(C(F)(F)F)cc3)ccc2O[C@H]1CN(C)C`?
NOMO-1 viab: -9.4; PD-1 reverse act: 3.2; STK33 kin inh: -0.5

Results for Cc1ccc(-n2c(C)nnc2SCC(=O)Nc2c(C)cccc2C)cc1C ?
NOMO-1 viab: 20.0; PD-1 reverse act: -2.8; STK33 kin inh: -3.2

What do the screens show for `Cc1ccc(S(=O)(=O)Nc2ccc3c(c2)C(=O)N([C@H](C)CO)C[C@H](C)[C@H](CN(C)C(=O)Nc2ccc(C(F)(F)F)cc2)O3)cc1`?
NOMO-1 viab: 39.8; PD-1 reverse act: -1.7; STK33 kin inh: -0.4

What do the screens show for `COC(=O)CNC(=O)c1cn(-c2ccccc2)nc1-c1cccc(Br)c1`?
NOMO-1 viab: 71.8; STK33 kin inh: 1.1

Results for C[C@@H]1CN([C@H](C)CO)C(=O)c2cccc(NC(=O)Nc3ccccc3)c2O[C@@H]1CN(C)C(=O)Nc1cccc2ccccc12 ?
NOMO-1 viab: 104.8*; PD-1 reverse act: 0.2

How did Cc1ccc(S(=O)(=O)Nc2ccc3c(c2)C(=O)N([C@@H](C)CO)C[C@@H](C)[C@@H](CN(C)C(=O)Nc2ccc(C(F)(F)F)cc2)O3)cc1 do in these assays?
NOMO-1 viab: 111.1*; PD-1 reverse act: -3.4; STK33 kin inh: 2.0

What do the screens show for `C[C@H](CO)N1C[C@H](C)[C@@H](CN(C)Cc2ccc(-c3ccccc3)cc2)Oc2c(NC(=O)Nc3ccc(C(F)(F)F)cc3)cccc2C1=O`?
NOMO-1 viab: 52.9
